TMEM16A inh: TMEM16A chloride channel inhibitors, primary screen, cell-based, HTS; HEK293 TMEM16A/YFP iodide influx fluorescence, ionomycin; 1.2% of 310,000 active; normalized B-score (activity score, 25-100; higher = stronger inhibition) at 10 µM;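 active means ratio plate-corrected score three or more library SD toward inhibition, starting fluorescence score within five deviations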;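 further: score derived from kinetic fluorescence span divided by baseline fluorescence per well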
m5-HT2A agonist: mouse Htr2a agonists via beta-arrestin recruitment, primary screen, cell-based, luminescence | CHO-K1 mHTR2A beta-arrestin complementation; percent of 30 µM serotonin response | 5-hydroxytryptamine receptor 2A (Mus musculus), P35363 | activation, % at 7.6 µM | AID 624169, 2012 | 0.66% of 360,000 active;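 active means activation above a run cutoff, the mean activation of all tested compounds plus 3 SD, cut at about 14% in these data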;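 further: 0% = plate median of compound wells and 100% = 30 µM serotonin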
TLR4-MyD88 BLA: inhibitors of TLR4-MyD88 association in cells, primary screen, cell-based, HeLa CL3-4, BLA complementation, FRET ratio | Toll-like receptor 4 (Homo sapiens) + Myeloid differentiation primary response protein … | HeLa CL3-4 TLR4/MyD88 BLA complementation | inhibition, % at 8.4 µM | 0.18% of 200,000 active; in the data active means inhibition above about 25%;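 further: 0% = vehicle and 100% = reference inhibitor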
NOD2 RIPK2 PPI: NOD2-RIPK2 binding disruptors in cells, primary screen, fluorescence, CHO cells, BLA complementation; inhibition, % at 4.98 µM; CCF4 ratio; Receptor-interacting serine/threonine-protein kinase 2 (Homo sapiens), O43353; 0.38% of 360,000 active; in the data active means inhibition above about 21%;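 further: 0% = vehicle only and 100% = reference blocker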
Target sequence (O43353 whole entry, looked up): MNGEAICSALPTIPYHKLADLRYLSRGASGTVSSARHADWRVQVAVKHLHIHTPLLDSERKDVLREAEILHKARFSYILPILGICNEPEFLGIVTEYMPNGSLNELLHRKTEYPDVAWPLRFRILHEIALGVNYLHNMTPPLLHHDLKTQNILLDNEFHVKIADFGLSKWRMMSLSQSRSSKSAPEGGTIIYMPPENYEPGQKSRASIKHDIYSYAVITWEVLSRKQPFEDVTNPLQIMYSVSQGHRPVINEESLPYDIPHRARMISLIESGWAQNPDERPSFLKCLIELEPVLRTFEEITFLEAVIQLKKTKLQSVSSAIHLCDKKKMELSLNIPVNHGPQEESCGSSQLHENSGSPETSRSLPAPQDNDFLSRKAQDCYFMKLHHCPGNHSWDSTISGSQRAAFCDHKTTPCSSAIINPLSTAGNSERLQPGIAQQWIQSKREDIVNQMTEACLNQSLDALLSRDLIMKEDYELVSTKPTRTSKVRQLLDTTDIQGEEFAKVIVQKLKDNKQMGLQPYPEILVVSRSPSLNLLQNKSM
ANO1 activ: TMEM16A chloride channel activators or potentiators, primary screen, cell-based, HTS; HEK293 TMEM16A/YFP-H148Q/I152L, iodide quench fluorescence; active compounds read low; B-score at 10 µM; 0.3% of 340,000 active;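 active means fluorescence-ratio B-score plate-corrected deviation score at least 3 library SD below zero, with starting fluorescence score within 5 deviations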;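 further: channel opened by trigger with iodide after compound preincubation; score built on the fluorescence ratio of max minus min over baseline; more negative score means more quench and so TMEM16A activation or potentiation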
TLR9-MyD88 block: inhibitors of TLR9-MyD88 association in cells, primary screen, cell-based, CHO, BLA complementation, fluorescence; CCF4 FRET ratio; 0.21% of 340,000 active; inhibition, % at 4.98 µM; Toll-like receptor 9 (Homo sapiens) + Myeloid differentiation primary response protein …;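 active means inhibition above the mean over all tested compounds plus 3 SD, cut at about 21% in these data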;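 further: 0% = DMSO only wells and 100% = clavulanate BLA inhibitor control wells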
TMEM16A reconf: TMEM16A chloride channel inhibitors, confirmation, cell-based, re-confirmation; shares compounds with TMEM16A inh; HEK293 TMEM16A/YFP-H148Q, iodide quench fluorescence; ionomycin added to raise cell calcium; 39% of 2,300 active; AID 652189, 2013; inhibition, % at 10 µM;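 active means mean duplicate percent inhibition, scaled so buffer wells are 0 and the reference blocker 100, over three buffer SD above buffer mean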
HEK293 Ca mobil: calcium mobilization in TMEM16A/YFP HEK293 cells, confirmation, counter-screen for TMEM16A inhibitor project. calcium response (% of ionomycin), % at 10 µM. shares compounds with TMEM16A inh. Fluo4 calcium mobilization. 2% of 2,300 active. AID 652231, 2013;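 active means duplicate-averaged calcium signal over 20% of the ionomycin maximum, relative to buffer baseline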;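 further: each well's signal is peak minus trough fluorescence divided by its pre-addition baseline; 0% = buffer wells and 100% = ionomycin wells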
YFP-HEK293 quench: iodide YFP quench changes in parental YFP-HEK293, counter-screen for TMEM16A inhibitor project, cell-based. shares compounds with TMEM16A inh. ionomycin. YFP ratio F(max-min)/F0 at 10 µM. 2,300 tested, under 10 active. AID 652233, 2013;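 active means yellow fluorescent protein signal ratio exceeding the buffer control mean by over 5 SD of those controls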;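 further: ratio is mean of duplicate wells from kinetic YFP trace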
ClC-1 inh: ClC-1 chloride channel inhibition, selectivity assay for TMEM16A inhibitor project, cell-based, voltage-dependent ClC-1 | shares compounds with TMEM16A inh | CHO ClC-1-YFP, iodide influx fluorescence quench; iodide control reads 0, buffer control 100 | ratio percent, % at 10 µM | 2,300 tested, under 10 active | AID 652236, 2013;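 active means duplicate-mean ratio percent above the mean of iodide-only control wells, which defines zero, plus 5 of their SD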;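 further: higher percent means stronger block of ClC-1 iodide influx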
The depositor's hits bear a star; i = inactive; . = no result shown. Rows were chosen to be rich in hits. Some 2.4% of all compounds tested hit in one or more screens of this group.

SMILES	TMEM16A inh	m5-HT2A agonist	TLR4-MyD88 BLA	NOD2 RIPK2 PPI	ANO1 activ	TLR9-MyD88 block	TMEM16A reconf	HEK293 Ca mobil	YFP-HEK293 quench	ClC-1 inh
CCCOc1ccc(C(F)(F)F)cc1NS(=O)(=O)c1ccc(Cl)nc1	.	1	.	0	i	-7	.	.	.	.
COc1ccccc1C(CC(=O)c1ccccc1)CC(=O)c1ccccc1	100*	-6	4	-17	i	2	i	i	-0.96	-14
Cc1ccc(NC(=O)/C(C#N)=C/c2ccc(C)s2)c(C)c1	i	2	15	-10	i	-12	i	i	-1.1	10
COc1ccc(-c2sc(Nc3ccccc3)n[n+]2-c2ccc(F)cc2)cc1Br	i	1	.	-18	i	-3	.	.	.	.
CCCn1c(O)c(CN2CCCCC2)c(C)c(C#N)c1=O	i	1	4	-5	.	3	20%*	i	-1	-26
c1ccc(C[n+]2cccc3c4ccccc4ccc32)cc1	25*	1	7	-8	i	0	i	i	-1.1	-2
CC(C)Oc1ncnc2c1[nH]c1ccccc12	25*	4	.	-11	i	-9	i	i	-0.99	-10
c1ccc(Oc2cccc(OCCCCSc3ncccn3)c2)cc1	100*	1	4	2	i	5	i	i	-1.4	-4
Cc1ccc(NC(=O)CCN2C(=O)c3ccccc3S2(=O)=O)cc1C	i	-8	.	4	i	-3	.	.	.	.
CCOC(=O)c1oc2ccc(S(=O)(=O)Nc3ccc4c(c3)n(C)c(=O)n4C)cc2c1C	25*	1	-7	-13	i	-5	i	i	-1.3	-11
CCOC(=O)c1c(NC(=O)CSc2nnc(Cc3ccccc3)o2)sc(C(C)=O)c1C	25*	-1	8	-10	i	-3	16%*	i	-1.3	-21
CNC(=O)Nc1cccc(-c2cc(-c3c(Cl)cccc3Cl)no2)c1	100*	1	.	2	i	-2	26%*	i	-0.83	-4
CCOC(=O)C1=CCN(S(=O)(=O)c2ccc(C)cc2)C1c1ccc(Br)cc1 (configuration not stated)	.	-3	.	-15	.	.	.	.	.	.
Cc1noc(C)c1COC(=O)c1cccc(S(=O)(=O)N2CCCCCC2)c1	25*	6	12	-9	i	8	i	i	-0.81	-20
COc1cccc2sc(Nc3nnc(-c4ccccc4Cl)o3)nc12	i	-2	13	5	i	-9	.	.	.	.
CCOC(=O)N1CCN(C(=O)c2cc(COc3ccc4ncccc4c3)on2)CC1	25*	10	6	-7	i	-9	31%*	i	-0.96	-26
COc1ccccc1C(=O)NCCCN1CCCC1=O	25*	2	-11	1	i	-8	i	i	-1.1	-16
CC(=O)NC(Cc1ccccc1C)C(=O)NC1CCN(C(=O)NCc2ccccc2)CC1 (configuration not stated)	.	-6	.	8	i	-6	.	.	.	.
CCN(CC)C(=O)CSc1nc2ccccc2c(=O)n1CCC(=O)NCCc1ccc(OC)c(OC)c1	i	2	2	-2	i	2	.	.	.	.
CC(=O)Nc1ccc2c(c1)C(=Nc1cccc(C)c1)c1ccccc1-2	.	-9	.	2	i	7	.	.	.	.
O=C(CNc1cccc(S(=O)(=O)N2CCCC2)c1)Nc1cccc(Br)c1	25*	0	.	-11	i	-4	16%*	i	-0.97	-18
COC(=O)c1cc2ccsc2n1CC(=O)Nc1ccc(N(C)C)cc1	i	0	2	3	i	3	.	.	.	.
COc1ccc(C(=O)OCCc2ccc(O)cc2)cc1	25*	6	4	-10	i	11	i	i	-1	-4
CCn1nc([N+](=O)[O-])c(C(C#N)c2nc3ccccc3n2C)c(Cl)c1=O (configuration not stated)	i	2	-5	-3	i	3	.	.	.	.
OC(COCC1CC=CCC1)Cn1cnc2ccccc21 (configuration not stated)	i	8	-11	-13	.	3	.	.	.	.
SMILES	TMEM16A inh	m5-HT2A agonist	TLR4-MyD88 BLA	NOD2 RIPK2 PPI	ANO1 activ	TLR9-MyD88 block	TMEM16A reconf	HEK293 Ca mobil	YFP-HEK293 quench	ClC-1 inh
COc1ccc(NC(=O)Cn2ncc(Cl)c(Cl)c2=O)cc1S(=O)(=O)N1CCOCC1	i	7	0	-17	i	-4	.	.	.	.
O=C(c1cccnc1)N1CCN(S(=O)(=O)c2ccc(F)cc2)CC1	i	-1	-2	5	i	-9	.	.	.	.
CCOC(=O)c1nc(C)nc(Sc2n[nH]c(-c3cc(C(F)(F)F)cc(C(F)(F)F)c3)n2)c1C	25*	1	.	-11	i	2	30%*	i	-0.99	-22
CN(C)c1cccc(C(=O)OCC(=O)N2CCc3ccccc3C2)c1	i	-2	16	-3	i	-3	.	.	.	.
O=C(c1ccc(N2CCN(C(=O)c3ccccc3Br)CC2)cc1)c1cccc(F)c1	100*	7	.	7	i	0	17%*	i	-1	-10
CCN(CC)S(=O)(=O)c1cc(C(=O)OCC(=O)c2ccc3c(c2)NC(=O)CO3)ccc1Cl	100*	-3	-13	-7	i	3	18%*	i	-1	-12

Compound activity (PubChem BioAssay)
